Cruzain noTriton = cruzain (T. cruzi) inhibition without detergent | P25779 | purified cruzain, Z-FR-AMC fluorescence, no detergent | Potency, µM, inactives show max response, negative = inhibition, hits mostly inhibitors | hit rate 2.3% among 200,000;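 note: plate controls were enzyme without inhibitor for no effect and buffer without enzyme for full effect; nearly all actives have a fitted effect of over 40% in size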
Target sequence (P25779 123-467 limits assumed): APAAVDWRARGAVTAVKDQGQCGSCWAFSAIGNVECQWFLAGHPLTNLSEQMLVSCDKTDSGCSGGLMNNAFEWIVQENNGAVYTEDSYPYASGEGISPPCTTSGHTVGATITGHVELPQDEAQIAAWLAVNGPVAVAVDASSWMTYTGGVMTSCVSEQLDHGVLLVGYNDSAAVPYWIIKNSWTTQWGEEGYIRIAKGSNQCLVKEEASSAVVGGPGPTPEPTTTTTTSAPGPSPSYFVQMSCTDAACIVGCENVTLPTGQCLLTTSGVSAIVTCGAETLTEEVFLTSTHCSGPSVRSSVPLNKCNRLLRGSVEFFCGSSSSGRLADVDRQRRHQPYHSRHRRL
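Detergent-free condition (0.00005% Triton X-100) in acetate buffer pH 5.5 with DTT. 1.5 nM enzyme and compound were pre-mixed 15 min, then 2 uM Z-FR-AMC substrate added; reaction progress from fluorescence change between first and third reads (60 s).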
Cruzain Triton = inhibitors of Trypanosoma cruzi cruzain with detergent. purified cruzain, Z-FR-AMC fluorescence, 0.01% Triton. Potency, µM, for inactives: max response, negative = inhibition, hits mostly inhibitors. hit rate 0.43% among 200,000;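 note: plate controls were neutral wells for no effect and buffer without enzyme for full effect; nearly all actives have a fitted effect of over 40% in size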
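Sodium acetate buffer (100 mM, pH 5.5) containing 5 mM DTT and 0.01% Triton X-100 hosted 1.5 nM cruzain and test compound for 15 min at room temperature. Cleavage of 2 uM Z-FR-AMC was then tracked by fluorescence.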
Starred values were filed as active, the others as inactive. Rows were chosen to be rich in hits. Some 2.5% of all compounds tested hit in one or more screens of this group. Calls come from the whole dose curve; as a rule, active = well fitted curve in the direction sought with a large enough effect; inconclusive = small, poorly fitted or top-dose-only effect, or another doubt; inactive = no such curve, though single readings can be large; an effect the other way counts as inactive or inconclusive. Potency is the fitted concentration of half-maximal effect.

For CC1=C(C(=O)Nc2ccc(Cl)cc2)C(c2cccs2)n2nc(SCc3cccc(Cl)c3)nc2N1 (configuration not stated) the results were Cruzain noTriton 3.2µM* and Cruzain Triton -1%.
`Cc1cc(C)cc(OP(=O)(Oc2cc(C)cc(C)c2)Oc2cc(C)cc(C)c2)c1` gave Cruzain noTriton 0% and Cruzain Triton 6%.
Screening Cc1sc2nc(COC(=O)c3ccc(N4CCCC(C)C4)c([N+](=O)[O-])c3)[nH]c(=O)c2c1C (configuration not stated) returned Cruzain noTriton 7.9µM* and Cruzain Triton -5%.
`O=C(NC(=S)Nc1ccc(N2CCOCC2)cc1)c1ccc2c(c1)OCCO2` gave Cruzain noTriton -16% and Cruzain Triton -9%.
For CCc1cccc(NC(=O)C(Cc2ccccc2)NS(=O)(=O)c2ccc3c(c2)oc(=O)n3C)c1 (configuration not stated) the results were Cruzain noTriton 0% and Cruzain Triton 4%.
N#C/C(=C\c1ccc(-c2ccc(F)cc2F)o1)c1nc2ccccc2[nH]1 was read as Cruzain noTriton 13µM* and Cruzain Triton -5%.
Screening CC(=O)c1cccc(NC(=O)CCCSc2nc(-c3ccco3)cc(C(F)(F)F)n2)c1 returned Cruzain noTriton 19% and Cruzain Triton -12%.
Screening O=C(COc1ccc(Br)cc1)Nc1cc(S(=O)(=O)N2CCCCC2)ccc1N1CCCCC1 returned Cruzain noTriton inconclusive and Cruzain Triton -5%.
For CCOc1ccc(NC(=O)N(Cc2cn(CC)c3ccccc23)C2CCCCCC2)cc1 the results were Cruzain noTriton -6% and Cruzain Triton 4%.
Cc1ccccc1NC(=O)CSc1nc2c(c(-c3ccco3)c1C#N)CCCC2 was read as Cruzain noTriton 7.9µM* and Cruzain Triton -5%.
For Cc1c(C)c2cc(Cl)c(O)c(CN(C)C)c2oc1=O the results were Cruzain noTriton inconclusive and Cruzain Triton 32µM*.
Screening CC(C)c1ccc(NC(=O)c2cc(S(=O)(=O)NCc3ccccc3Cl)ccc2F)cc1 returned Cruzain noTriton 0% and Cruzain Triton 0%.
Screening CCOC(=O)c1c(-c2ccc(C)cc2)csc1NC(=O)C1CC=CCC1C(=O)O (configuration not stated) returned Cruzain noTriton inconclusive and Cruzain Triton -6%.
For O=[N+]([O-])c1ccc(N2N=C(c3ccco3)CC2c2ccccc2)cc1 (configuration not stated) the results were Cruzain noTriton 13µM* and Cruzain Triton -7%.
Screening Cc1c(Cl)cccc1NC(c1ccc(F)cc1)c1nnc(-c2ccccc2)o1 (configuration not stated) returned Cruzain noTriton inconclusive and Cruzain Triton -5%.
`CCCCC12CN3CC(C)(CN(C1)C3c1c[nH]c3ccccc13)C2=O` (configuration not stated) gave Cruzain noTriton 3% and Cruzain Triton -7%.
`C/C(=N\N=C(/N)SC1CC(=O)N(c2ccc(Cl)c(Cl)c2)C1=O)c1cccs1` (configuration not stated) gave Cruzain noTriton 32µM* and Cruzain Triton -7%.
`CCNc1ncc2nc(-c3cc(F)cc(F)c3)c(=O)n(C[C@H]3CCCO3)c2n1` gave Cruzain noTriton 9% and Cruzain Triton 9%.
`CC(C)Oc1ccccc1/C=N/NC(=O)c1ccc(F)cc1` gave Cruzain noTriton -5% and Cruzain Triton -9%.
`CCc1ccc(C(=O)c2cn(CC(=O)Nc3cccc(OC)c3)c3cc4c(cc3c2=O)OCO4)cc1` gave Cruzain noTriton -26% and Cruzain Triton -6%.
Screening Cc1ccnc(NC(=S)NC(=O)/C=C/c2ccc(Cl)cc2)c1 returned Cruzain noTriton 4µM* and Cruzain Triton 3%.
`COc1ccc(C)cc1Nc1nc2cc(Cl)c(Cl)cc2nc1-n1nc(C)cc1C` gave Cruzain noTriton -6% and Cruzain Triton 0%.
For COC(=O)C1(C(=O)OC)C/C=C\C/C=C\c2ccccc2C1C[N+](=O)[O-] (configuration not stated) the results were Cruzain noTriton -7% and Cruzain Triton 3%.
CCOC(=O)C1=C(C)N=c2s/c(=C\c3cccn3C)c(=O)n2C1c1cccc(OC)c1OC (configuration not stated) was read as Cruzain noTriton inconclusive and Cruzain Triton -9%.
For NC(=O)CSc1nnc(-c2cc3ccccc3o2)n1Cc1ccccc1 the results were Cruzain noTriton inconclusive and Cruzain Triton -2%.
`CCCN(CCC)C(=O)Cn1c(=O)n(-c2ccc(C)cc2)c(=O)c2ccc(C(=O)NCc3ccccc3Cl)cc21` gave Cruzain noTriton 5% and Cruzain Triton -4%.
Screening CCCOc1ccc(CNC(=O)c2[nH]c3cc(OC)ccc3c2Sc2ccccc2)cc1 returned Cruzain noTriton -28% and Cruzain Triton -8%.
Screening CC(C)(C)OC(=O)N[C@@H](Cc1ccccc1)c1nnc(SCC(=O)c2ccc(Cl)cc2)o1 returned Cruzain noTriton inconclusive and Cruzain Triton 0%.
`O=C(NCCc1ccccc1)C1(c2cccs2)CCOCC1` gave Cruzain noTriton 10% and Cruzain Triton 1%.
Screening Cc1ccc(S(=O)(=O)NC(=O)NCc2ccccc2)cc1 returned Cruzain noTriton 11% and Cruzain Triton 6%.
For O=C(O)CSc1c2c(nc3cc(C(=O)Nc4ccc(F)c(Cl)c4)ccc13)CCC2 the results were Cruzain noTriton -9% and Cruzain Triton 0%.
For CCOc1cc(/C=N/NC(N)=O)cc(Br)c1OCC(=O)Nc1ccccc1C the results were Cruzain noTriton inconclusive and Cruzain Triton -8%.
Cc1ccc(S(=O)(=O)c2c(Nc3cc(F)ccc3F)sc(C(=O)c3ccc(F)cc3)c2N)cc1 was read as Cruzain noTriton 3.2µM* and Cruzain Triton -5%.
Screening Cc1ccc(NC(=O)C2CC(=O)N/C(=N/N=C/c3ccco3)S2)cc1C (configuration not stated) returned Cruzain noTriton 13µM* and Cruzain Triton -3%.
For CC(=O)c1cccc(NC(=O)c2cc(-c3ccc4c(c3)OCCO4)on2)c1 the results were Cruzain noTriton -2% and Cruzain Triton 0%.
Screening Cc1ccc(S(=O)(=O)N/N=C\c2cccnc2)cc1 returned Cruzain noTriton -1% and Cruzain Triton 3%.
CCCCCn1c(NCc2ccccc2OC)nc2ccccc21 was read as Cruzain noTriton 0% and Cruzain Triton -4%.
Screening N#C/C(=C\c1ccc(-c2ccccc2)cc1)c1nc(-c2ccco2)cs1 returned Cruzain noTriton inconclusive and Cruzain Triton -7%.
Screening Cc1ccc2c(=O)c(C(=O)c3ccc(Cl)cc3)cn(CC(=O)Nc3ccc4c(c3)OCCO4)c2n1 returned Cruzain noTriton 1% and Cruzain Triton -3%.
Screening CCCN(CCC)CCNC(=O)CN1C(=O)COc2ccc(S(=O)(=O)N3CCC(C)CC3)cc21 returned Cruzain noTriton 13% and Cruzain Triton -1%.
Screening O=C1OCCN1C(=O)[C@H]1[C@H](c2ccc([N+](=O)[O-])cc2)C(c2ccc(F)cc2)=NN1c1ccc(Br)cc1 returned Cruzain noTriton 8.9µM* and Cruzain Triton 2%.
Screening CSc1ccc(Cn2nnc(C(=O)Nc3ccc(C)c(C)c3)c2N)cc1 returned Cruzain noTriton 25µM* and Cruzain Triton 5%.
Screening O=C(Cc1nnc(NC(=O)Nc2ccc(Cl)cc2)s1)NCc1ccccc1 returned Cruzain noTriton 10µM* and Cruzain Triton 1%.
For O=c1oc2ccccc2cc1-c1csc(Nc2nc3c(F)cccc3s2)n1 the results were Cruzain noTriton 32µM* and Cruzain Triton -3%.
`COc1ccc(C(=O)c2c(N)c(-c3nc(-c4ccccc4)cs3)c3ccccn23)cc1` gave Cruzain noTriton 7.9µM* and Cruzain Triton -3%.
For CC(C)(C)OC(=O)N1CCC(c2c(C(=O)N3CCN(C(=O)c4ccco4)CC3)cnn2-c2cccc(F)c2)CC1 the results were Cruzain noTriton 10% and Cruzain Triton 0%.
CC(=O)c1ccc(NC(=O)CSc2nc(=O)n(Cc3ccncc3)c3c2CCC3)cc1 was read as Cruzain noTriton 0% and Cruzain Triton 0%.
`COc1ccc(C)cc1NC(=O)c1cc(S(=O)(=O)NC2CCCCCC2)ccc1F` gave Cruzain noTriton -11% and Cruzain Triton 0%.

Screening data as filed in PubChem.
